# According to the supplement of paper PMC9262897, “Low-cost anti-mycobacterial drug discovery using engineered E. coli” (Nature Communications, 2022):
# Structures can show the parent of a compound that is named as a salt. ± gives the standard deviation of the averaged measurements.
# Key:
# Experiment in all cases: growth (OD600 after 10 h); higher = more growth (less inhibition)
# [1] = test system: E. coli TESEC Alr+ wild-type control; settings: compound 0.1 mM; raw OD600 reference: median of DMSO wells 0.241, cell-free background 0.041
# Experimental: (§1)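 TESEC Mtb Alr E. coli, or the Alr+ wild-type control, in 384-well plates with Prestwick library compounds at 0.1 mM and 1% DMSO, across arabinose induction levels of 1E3 to 1E7 nM. Growth is read as OD600 after 10 h at 37 °C in triplicate biological replicates.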
# [2] = test system: E. coli TESEC Mtb Alr; settings: compound 0.1 mM
# Experimental: as §1
# [3] = test system: E. coli TESEC Mtb Asd; settings: compound 0.1 mM
# Experimental: (§2)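 TESEC E. coli strains in which the native enzyme is deleted and replaced by arabinose-inducible Mtb Asd, DapB, CysH or TrpD, each grown in its selective medium. Strains were screened against the Prestwick library at 0.1 mM and 1% DMSO in 384-well format at low and high arabinose induction. Growth is read as OD600 after 10 h in triplicate.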
# [4] = test system: E. coli TESEC Mtb DapB; settings: compound 0.1 mM
# Experimental: as §2
# [5] = test system: E. coli TESEC Alr+ wild-type control; settings: compound 0.1 mM; raw OD600 reference: median of DMSO wells 0.49, cell-free background 0.052
# Experimental: (§3)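 TESEC Mtb Alr E. coli (ΔaraC ΔtolC ΔentC Δalr ΔdadX, arabinose-inducible Mtb Alr) or the Alr+ wild-type control strain, grown in defined M9-fructose medium without D-alanine in 96-well plates with Prestwick library compounds at 0.1 mM and 1% DMSO. Low Alr induction is 0.1 µM arabinose and high induction is 10 mM arabinose.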
# [6] = test system: E. coli TESEC Mtb Alr; settings: compound 0.1 mM; remark: listed apart in the source
# Experimental: as §3
# [7] = arabinose 1000 nM, raw OD600 reference: median of DMSO wells 0.294, cell-free background 0.041
# [8] = arabinose 10000 nM, raw OD600 reference: median of DMSO wells 0.264, cell-free background 0.041
# [9] = arabinose 100000 nM, raw OD600 reference: median of DMSO wells 0.201, cell-free background 0.041
# [10] = arabinose 1000000 nM, raw OD600 reference: median of DMSO wells 0.193, cell-free background 0.041
# [11] = arabinose 10000000 nM, raw OD600 reference: median of DMSO wells 0.146, cell-free background 0.041
# [12] = arabinose induction (level): High, raw OD600 reference: median of DMSO wells 0.331, cell-free background 0.041
# [13] = arabinose induction (level): Low, raw OD600 reference: median of DMSO wells 0.417, cell-free background 0.041
# [14] = arabinose induction (level): High, raw OD600 reference: median of DMSO wells […], cell-free background 0.041
# [15] = arabinose induction (level): Low, raw OD600 reference: median of DMSO wells 0.227, cell-free background 0.041
# [16] = arabinose 100 nM, raw OD600 reference: median of DMSO wells 0.413, cell-free background 0.052
# [17] = arabinose 10000000 nM, raw OD600 reference: median of DMSO wells […], cell-free background 0.052
Compound,growth [1],"growth [2, 7]","growth [2, 8]","growth [2, 9]","growth [2, 10]","growth [2, 11]","growth [3, 12]","growth [3, 13]","growth [4, 14]","growth [4, 15]",growth [5],"growth [6, 16]","growth [6, 17]"
CC(=O)OCC(=O)[C@@]1(O)CC[C@H]2[C@@H]3CCC4=CC(=O)C=C[C@]4(C)[C@@]3(F)[C@@H](O)C[C@@]21C [Isoflupredone acetate],0.206 ± 0.028,0.266 ± 0.019,0.22 ± 0.0097,0.213 ± 0.015,0.128 ± 0.0061,0.13 ± 0.0065,0.348 ± 0.046,0.413 ± 0.056,0.21 ± 0.01,0.253 ± 0.038,0.422 ± 0.029,0.389 ± 0.0064,0.286 ± 0.01
CCc1c(C)[nH]c2c1C(=O)C(CN1CCOCC1)CC2 (centres undefined) [Molindone hydrochloride],0.221 ± 0.013,0.3135 ± 0.00076,0.251 ± 0.011,0.202 ± 0.018,0.166 ± 0.0061,0.1542 ± 0.0015,0.274 ± 0.06,0.36 ± 0.064,0.189 ± 0.0083,0.25 ± 0.025,0.472 ± 0.013,0.409 ± 0.016,0.33 ± 0.017
CC(=O)Nc1ccc(OCC(O)CNC(C)C)cc1 (centres undefined) [Practolol],0.244 ± 0.0047,0.307 ± 0.0096,0.257 ± 0.0077,0.229 ± 0.04,0.19 ± 0.016,0.145 ± 0.0028,0.408 ± 0.04,0.424 ± 0.027,0.177 ± 0.0065,0.22 ± 0.025,0.643 ± 0.039,0.402 ± 0.014,0.361 ± 0.0065
O=C(N[C@H](CO)[C@H](O)c1ccc([N+](=O)[O-])cc1)C(Cl)Cl [Chloramphenicol],0.0406 ± 0.00026,0.03953 ± 0.00031,0.0391 ± 0.00017,0.0408 ± 0.00053,0.03907 ± 0.00015,0.0407 ± 0.00064,0.0519 ± 0.00067,0.0522 ± 0.0019,0.0496 ± 0.00061,0.0578 ± 0.015,0.05047 ± 0.0005,0.0561 ± 0.0036,0.0533 ± 0.003
Cc1ccc(S(=O)(=O)NC(=O)NN2CC3CCCC3C2)cc1 (centres undefined) [Gliclazide],0.244 ± 0.012,0.309 ± 0.0099,0.271 ± 0.0064,0.222 ± 0.017,0.192 ± 0.0036,0.177 ± 0.0042,0.298 ± 0.032,0.364 ± 0.071,0.212 ± 0.011,0.28 ± 0.042,0.518 ± 0.074,0.404 ± 0.02,0.372 ± 0.0073
Nc1ccc(S(=O)(=O)Nc2ccccn2)cc1 [Sulfapyridine],0.239 ± 0.0046,0.295 ± 0.018,0.261 ± 0.0053,0.219 ± 0.0099,0.174 ± 0.0063,0.141 ± 0.0049,0.354 ± 0.035,0.412 ± 0.015,0.188 ± 0.02,0.215 ± 0.041,0.449 ± 0.0039,0.405 ± 0.013,0.325 ± 0.0082
Cc1cc(NC(=O)C2=C(O)c3ccccc3S(=O)(=O)N2C)no1 [Isoxicam],0.25 ± 0.0032,0.255 ± 0.038,0.26 ± 0.0052,0.184 ± 0.033,0.184 ± 0.0038,0.135 ± 0.0033,0.252 ± 0.022,0.395 ± 0.081,0.199 ± 0.0028,0.216 ± 0.034,0.47 ± 0.018,0.412 ± 0.015,0.299 ± 0.037
"CC1(O)CCOC(=O)C1 (centres undefined) [Mevalonic-D, L acid lactone]",0.244 ± 0.0056,0.304 ± 0.017,0.271 ± 0.0041,0.186 ± 0.019,0.203 ± 0.0065,0.141 ± 0.0074,0.269 ± 0.027,0.402 ± 0.022,0.183 ± 0.011,0.206 ± 0.024,0.506 ± 0.11,0.394 ± 0.03,0.349 ± 0.015
